A selection: hits, their analogues and other compounds. The true share with any hit is near 0.92%.
RECQ1 helicase: qHTS Assay for Inhibitors of RecQ-Like Dna Helicase 1 (RECQ1). ATP-dependent DNA helicase Q1 (Homo sapiens), P46063. RECQ1 DNA unwinding, red fluorescence kinetic read. Potency, µM (doses to about 57.3 µM), for inactives: at the highest dose activity, negative = inhibition, most hits filed as inhibitors. 240,000 tested, 0.54% active;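 note: plate controls were vehicle for no effect and no enzyme for full effect; nearly all actives have a fitted effect of over 30% in size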
Target sequence (P46063 whole entry, looked up): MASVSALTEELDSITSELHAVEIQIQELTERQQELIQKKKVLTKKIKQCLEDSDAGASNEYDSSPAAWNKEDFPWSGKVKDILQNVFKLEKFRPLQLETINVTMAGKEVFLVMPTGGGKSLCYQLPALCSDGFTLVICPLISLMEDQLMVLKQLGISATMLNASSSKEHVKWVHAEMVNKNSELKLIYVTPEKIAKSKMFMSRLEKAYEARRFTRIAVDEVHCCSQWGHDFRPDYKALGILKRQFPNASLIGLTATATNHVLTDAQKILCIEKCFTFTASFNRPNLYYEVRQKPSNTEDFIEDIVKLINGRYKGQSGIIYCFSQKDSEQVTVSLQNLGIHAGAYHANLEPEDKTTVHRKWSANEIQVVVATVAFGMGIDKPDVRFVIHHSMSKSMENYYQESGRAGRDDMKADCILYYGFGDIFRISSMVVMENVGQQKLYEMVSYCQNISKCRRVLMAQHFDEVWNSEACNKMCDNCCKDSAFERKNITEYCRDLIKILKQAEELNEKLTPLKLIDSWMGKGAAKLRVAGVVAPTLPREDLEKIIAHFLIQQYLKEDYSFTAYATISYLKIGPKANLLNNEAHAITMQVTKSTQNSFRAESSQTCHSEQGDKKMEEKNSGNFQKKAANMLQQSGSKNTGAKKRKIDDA
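50 nM RECQ1T1 preincubated 15 min with compound in Tris pH 8.0 buffer with MgCl2, DTT, Tween-20 and 2.5 ug/ml poly(dI-dC); started with 200 nM TAMRA/BHQ-2 forked duplex and 2 mM ATP. Unwinding read as fluorescence (525/598 nm), two reads 2 h apart.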
FEN1 inh: qHTS Assay for the Inhibitors of Human Flap endonuclease 1 (FEN1); P39748; Recombinant FEN1 flap cleavage, fluorescence, 15 min; Potency, µM (highest dose often 114 µM), for the others: top-dose activity change, negative = inhibition, hits mostly inhibitors; 390,000 tested, 0.35% active; note: nearly all actives have a fitted effect of over 65% in size
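Enzyme 10 nM, 15 min RT preincubation with compound; start with substrate 50 nM final; reads at 0 and 15 min; qHTS titration, four-parameter Hill fit.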
APEX1 inh: qHTS Assay for Inhibitors of the Human Apurinic/apyrimidinic Endonuclease 1 (APE1); DNA repair nuclease/redox regulator APEX1 (Homo sapiens), P27695; recombinant APE1, TAMRA/BHQ-2 abasic DNA cleavage fluorescence; Potency, µM (titrated, usually from 65.8 µM), without a hit: at the highest dose activity change, negative = inhibition, usual class: inhibitors; 350,000 tested, 0.35% active; AID 2517, 2012;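 note: plate controls were vehicle for no effect and reference inhibitor for full effect; nearly all actives have a fitted effect of over 55% in size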
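APE1 at 0.75 nM final was preincubated with compound 15 min at room temperature, then 50 nM double-stranded THF abasic-site substrate (5'-TAMRA/3'-BHQ-2) was added. Fluorescence (ex 525/em 598 nm) was read kinetically; third-minus-first read gave activity.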
BLM inh: qHTS Assay for Inhibitors of Bloom's syndrome helicase (BLM); Potency, µM (highest dose often 56.1 µM), for the others: at the highest dose activity change, negative = inhibition, actives largely listed as inhibitors; recombinant BLM DNA unwinding, fluorescence dequenching; 350,000 tested, 0.2% active; RecQ-like DNA helicase BLM (Homo sapiens), P54132; AID 2528, 2010;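 note: plate controls were vehicle for no effect and no enzyme for full effect; nearly all actives have a fitted effect of over 35% in size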
TDP1 inh: qHTS Assay for Inhibitors of Tyrosyl-DNA Phosphodiesterase (TDP1). recombinant TDP1, AlphaScreen DNA substrate cleavage. Potency, µM (highest dose often 130 µM), without a hit: at the highest dose activity change, negative = inhibition, most hits filed as inhibitors. 350,000 tested, 0.28% active; note: nearly all actives have a fitted effect of over 40% in size
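Tdp1 1 nM final; 15 min RT w/ cpd; substrate 15 nM, 5 min; beads 10 ug/ml, 10 min; AlphaScreen read. Neg ctrl: no enzyme.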
Starred values were filed as active, the others as inactive; i = inactive; ? = inconclusive; / = no result given; ! = not confirmed by another sample; [ ] = remark or other dose. Calls come from the whole dose curve; as a rule, active = well fitted curve in the direction sought with a large enough effect; inconclusive = small, poorly fitted or top-dose-only effect, or another doubt; inactive = no such curve, though single readings can be large; an effect the other way counts as inactive or inconclusive. Unless noted, % is set by controls: 0 for no effect and ±100 for the full control effect; potency is the fitted concentration of half-maximal effect.

SMILES	RECQ1 helicase	FEN1 inh	APEX1 inh	BLM inh	TDP1 inh
COCCNC(=O)Cn1nc(C)c2c(C)n(-c3ccc(C)cc3)nc2c1=O	/	33%	/	0%	8%
O=C(N/N=C/c1cn(Cc2ccccc2)c2ccccc12)c1cc(O)cc(O)c1	/	-14%	15µM*	-15%	-15%
O=C(c1ccc(CSc2nc3ccncc3n2Cc2cccc(F)c2)cc1)N1CCCCC1	/	18%	/	0%	3%
CC(C)[C@H](NC(=O)[C@H](CC(=O)O)NC(=O)CNC(=O)[C@@H](N)CCCN=C(N)N)C(=O)O	-6%	/	0%	-3%	10%
CCc1ccc(C(c2ccc(CC)cc2)C(Cl)Cl)cc1	-8%	-18%	0%	/	20µM*!
CC(C)(CS(=O)(=O)[O-])NC(=O)CC[N+](C)(C)CCO	1.4µM*	40µM*	6.3µM*	14µM*	-3%
N#CC1(C#N)C(c2ccccc2)OC23CCCCCC2C1(C#N)C(=N)O3 (configuration not stated)	-3%	-9%	0%	-8%	0%
COc1ccc(N2CCN(CC(=O)NC(=O)NCc3ccco3)CC2)cc1	-11%	7%	-2%	-1%	5%
CCc1ccc(NC(=O)CS(=O)CC(=O)Nc2ccc(-n3cnnn3)c(C)c2)cc1 (configuration not stated)	/	-23%	-28%	-9%	56µM*
O=C(O)c1cccc(-n2cccc2/C=C\[N+](=O)[O-])c1	-28%	?	13µM*	6%	/
COc1cccc(C(=O)Nc2cc(NC(=O)c3cccs3)ccc2C)c1	/	-5%	25%	-8%	6.3µM*
O=C(O)c1ccc(-n2cccc2/C=C2/SC(=O)N(CC(=O)N3CCCC3)C2=O)cc1	/	40µM*	3.4µM*	-6%	50µM*
Oc1ccc(/C=N/Nc2ccnc3cc(Cl)ccc23)cc1O	-21%	?	?	28µM*	9%
CCCCCCCC#Cc1ccccc1/C=N/S(=O)C(C)(C)C (configuration not stated)	2%[11.5 µM]	/	?	-2%[12.4 µM]	2%[21 µM]
Cc1ccc(S(=O)(=O)N2CCN(c3nc(-c4cccs4)nc4ccccc34)CC2)c(C)c1	/	18%	/	/	-2%
Cn1c2cc(B(O)O)sc2c2cnn(Cc3ccc(F)cc3F)c(=O)c21	/	/	13µM*	/	/
CCc1nn2c(=O)cc(COc3ccc(/C=C4\C(=N)N5N=C(CC(C)C)SC5=NC4=O)cc3)nc2s1	i	-16%	?	-23%	/
COc1ccc(/C=N/Nc2cc(C)nc3c(C)cccc23)cc1	/	18µM*	4%	20%	3%
Cc1ccc(NC(=O)C(c2ccccc2)N2CCN(CC(=O)N3CCOCC3)CC2)cc1Cl (configuration not stated)	/	-1%	11µM*	/	28µM*
COc1cc(NC(=O)c2ccccc2)c(OC)cc1NC(=O)Cc1ccc(Br)cc1	/	-6%	21%	-6%	/
C=CCSC1=N/C(=C\c2sccc2C)C(=O)S1	-2%	-18%	-3%	-2%	3%
COc1ccc(CC(N)C(=O)N[C@H]2[C@@H](O)[C@H](n3cnc4c(N(C)C)ncnc43)O[C@@H]2CO)cc1 (some centres not stated)	-1%	/	7%	7%	7%
CC(C)NS(=O)(=O)c1ccc(OCC(=O)N2CCN(c3ccccc3F)CC2)cc1	/	-2%	/	0%	1%
COc1ccc(NC(=O)N2CC3(CCN(C(=O)c4ccncc4)CC3)C2)cc1	-9%	/	16%	1%	/
Cc1nc([N+](=O)[O-])cn1CC(O)c1ccc2c(c1)OCO2 (configuration not stated)	/	-8%	/	/	/
SMILES	RECQ1 helicase	FEN1 inh	APEX1 inh	BLM inh	TDP1 inh
O=C1/C(=C\c2cc(Cl)c(O)c(Cl)c2)SC(=S)N1Cc1ccccc1	/	50µM*	?	?	/
Nc1ccc(O)c(C(=O)O)c1	7.1µM*	/	7.1µM*	-13%	/
CC(C)C(=O)Nc1ccc(/C=C2\C=Cc3ccccc32)cc1	/	-7%	/	/	/
C=C(C)C(=O)Nc1cccc(C2=NOC3(C2)C[C@@H](C(N)=O)N(C(=O)CC(c2ccccc2)c2ccccc2)C3)c1 (some centres not stated)	?	-13%	?	-21%	18µM*
CCOc1ccc(-c2csc(NC(=O)c3ccc(S(=O)(=O)N4CCc5ccccc5C4)cc3)n2)cc1	0%	10%	-6%	1%	-2%
COc1ccc(C(=O)Nc2ncnc3nc[nH]c23)cc1	/	3%	/	/	/
CC(C)(C)[C@H](NC(=O)c1ccc(N)c(Cl)c1)C(=O)N1CCC[C@H]1C(=O)N[C@H](C#N)Cc1nn[nH]n1	/	/	-2%	/	/
COc1ccc(C(=O)Oc2cc(N)n(S(=O)(=O)c3ccccc3)n2)cc1	1%	-1%	-4%	-4%	0%
COc1ccc(-c2nc3ccccc3c(=O)n2Cc2ccc(CNC(=O)CO)cc2)cc1COc1ccc(NC(C)=O)cc1	/	/	/	/	79µM*
CSc1nsc(/C=C/Nc2ccc(C(=O)O)cc2)c1C#N	-6%	-7%	?	28µM*	7%
Cc1ccc2c(c1C)NC(C(=O)O)C1CC=CC21 (configuration not stated)	5µM*	56µM*	?	18µM*	-12%
Cc1cccc(NC(=O)CN2CCN(C(=O)c3cccc(-n4cnnn4)c3)CC2)c1C	/	5%	15%	/	1%
CCn1c(CSc2ncn[nH]2)nc2cc(C(=O)O)ccc21	-29%	1%	-9%	-4%	6%
CCCc1nc2sc3c(SCC(=O)NCc4ccco4)ncnc3c2c2c1CCC2	?	?	?	?	20µM*
COC(=O)c1c(NC(=O)CCCOc2cccc(C)c2)sc2c1C(C(=O)OC)CC2 (configuration not stated)	/	71µM*	/	-12%	-6%[12.3 µM]
Cc1cc[n+](-c2[nH]c(=O)sc2/C=N/N=C(\[O-])c2ccncc2)cc1C	/	?	-38%	-10%	-11%
CC(=O)OCC(=O)C1CCC2C3CC=C4CC(O)CCC4(C)C3CCC12C (configuration not stated)	/	-9%	24%	/	/
C[n+]1ccc(/C=C/c2cc[n+](C)c3ccccc23)c2ccccc21	/	10µM*	/	/	/
CC(=O)c1cc(-c2ccc(F)cc2)n(CCC(=O)NCc2ccc(C)cc2)c1C	/	-7%	/	0%	4%
O=C(Nc1ccc(C2=NCCN2)cc1)c1ccc(C(=O)Nc2ccc(C3=NCCN3)cc2)c(Cl)c1	57%	50µM*	-6%	257%	11%
